In the library only some 5.1% were active in any assay of this set; here they are far more common.
ANO1 block: TMEM16A chloride channel inhibitors, primary screen, cell-based, HTS; HEK293 TMEM16A/YFP iodide influx fluorescence, ionomycin; Anoctamin-1 (Mus musculus), Q8BHY3; actives 1.2% (n = 310,000); AID 588511, 2011; normalized B-score (activity score, 25-100; higher = stronger inhibition) at 10 µM;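 active means ratio plate-corrected score three or more library SD toward inhibition, starting fluorescence score within five deviations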;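 further: score derived from kinetic fluorescence span divided by baseline fluorescence per well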
MPTP block: mitochondrial permeability transition pore inhibitors, primary screen, biochemical, isolated mouse mitochondria, absorbance | Ca2+ swelling absorbance, 30 min | inhibition, % at 10 µM | actives 1.4% (n = 360,000) | AID 602449, 2012;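 active means inhibition of 50% or more, scaled per plate between neutral and stimulator controls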;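 further: 0% = DMSO wells given calcium and 100% = 1 mM EGTA wells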
CRFBP-R2 agonist: agonists of CRF-BP/CRF-R2 complex, primary screen, cell-based, HEK293, calcium dye fluorescence, uHTS. CRF-binding protein / CRF receptor 2 complex (human). calcium dye fluorescence (FLIPR); percent of saturating CRF peptide response. activation, % at 13.2 µM. actives 0.46% (n = 350,000). AID 588473, 2011;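 active means activation of at least 50%, plus an integration ratio under a set limit after plate pattern correction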;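 further: plate controls were neutral control wells without compound for no effect and CRF at EC100 for full effect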
GRIN3A LBD mod: binders of NR3A ligand-binding domain, primary screen, biophysical, differential scanning fluorimetry, uHTS | Glutamate receptor ionotropic, NMDA 3A (GRIN3A) ligand-binding domain | NR3A LBD differential scanning fluorimetry, Tm shift; 0% = protein alone, 100% = glycine-bound protein | Tm shift relative to glycine control, % at 25 µM | actives 2.5% (n = 340,000) | AID 1259313, 2017;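 active means melting temperature shift of at least 10% of the positive control shift, at one fixed dose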
CRFR2-BP antag: antagonists of CRF-BP/CRF-R2 complex, primary screen, cell-based, HEK293, calcium dye fluorescence, uHTS. actives 0.59% (n = 350,000). inhibition, % at 11.8 µM. CRF-induced calcium fluorescence;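 active means inhibition of the ligand-induced calcium signal above about 50% at the single tested concentration, limit read from the data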
TMEM16A act: TMEM16A chloride channel activators or potentiators, primary screen, cell-based, HTS | Anoctamin-1 (Mus musculus), Q8BHY3 | B-score at 10 µM | actives 0.3% (n = 340,000) | HEK293 TMEM16A/YFP-H148Q/I152L, iodide quench fluorescence; stronger effect = lower value | AID 623877, 2012;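 active means fluorescence-ratio B-score plate-corrected deviation score at least 3 library SD below zero, with starting fluorescence score within 5 deviations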;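 further: channel opened by trigger with iodide after compound preincubation; score built on the fluorescence ratio of max minus min over baseline; more negative score means more quench and so TMEM16A activation or potentiation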
TMEM16A reconf: TMEM16A chloride channel inhibitors, confirmation, cell-based, re-confirmation | shares compounds with ANO1 block | HEK293 TMEM16A/YFP-H148Q, iodide quench fluorescence; ionomycin added to raise cell calcium | inhibition, % at 10 µM | actives 39% (n = 2,300) | AID 652189, 2013;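 active means mean duplicate percent inhibition, scaled so buffer wells are 0 and the reference blocker 100, over three buffer SD above buffer mean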
TMEM16A Ca cntr: calcium mobilization in TMEM16A/YFP HEK293 cells, confirmation, counter-screen for TMEM16A inhibitor project; shares compounds with ANO1 block; Fluo4 calcium mobilization; calcium response (% of ionomycin), % at 10 µM; actives 2% (n = 2,300); AID 652231, 2013;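 active means duplicate-averaged calcium signal over 20% of the ionomycin maximum, relative to buffer baseline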;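 further: each well's signal is peak minus trough fluorescence divided by its pre-addition baseline; 0% = buffer wells and 100% = ionomycin wells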
Parental YFP cnt: iodide YFP quench changes in parental YFP-HEK293, counter-screen for TMEM16A inhibitor project, cell-based | shares compounds with ANO1 block | ionomycin | YFP ratio F(max-min)/F0 at 10 µM | 2,300 tested, under 10 active | AID 652233, 2013;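 active means yellow fluorescent protein signal ratio exceeding the buffer control mean by over 5 SD of those controls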;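 further: ratio is mean of duplicate wells from kinetic YFP trace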
ClC-1 rat inh: ClC-1 chloride channel inhibition, selectivity assay for TMEM16A inhibitor project, cell-based, voltage-dependent ClC-1; shares compounds with ANO1 block; CHO ClC-1-YFP, iodide influx fluorescence quench; iodide control reads 0, buffer control 100; ratio percent, % at 10 µM; 2,300 tested, under 10 active; AID 652236, 2013;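 active means duplicate-mean ratio percent above the mean of iodide-only control wells, which defines zero, plus 5 of their SD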;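 further: higher percent means stronger block of ClC-1 iodide influx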
Target sequence (P35524 whole entry, looked up): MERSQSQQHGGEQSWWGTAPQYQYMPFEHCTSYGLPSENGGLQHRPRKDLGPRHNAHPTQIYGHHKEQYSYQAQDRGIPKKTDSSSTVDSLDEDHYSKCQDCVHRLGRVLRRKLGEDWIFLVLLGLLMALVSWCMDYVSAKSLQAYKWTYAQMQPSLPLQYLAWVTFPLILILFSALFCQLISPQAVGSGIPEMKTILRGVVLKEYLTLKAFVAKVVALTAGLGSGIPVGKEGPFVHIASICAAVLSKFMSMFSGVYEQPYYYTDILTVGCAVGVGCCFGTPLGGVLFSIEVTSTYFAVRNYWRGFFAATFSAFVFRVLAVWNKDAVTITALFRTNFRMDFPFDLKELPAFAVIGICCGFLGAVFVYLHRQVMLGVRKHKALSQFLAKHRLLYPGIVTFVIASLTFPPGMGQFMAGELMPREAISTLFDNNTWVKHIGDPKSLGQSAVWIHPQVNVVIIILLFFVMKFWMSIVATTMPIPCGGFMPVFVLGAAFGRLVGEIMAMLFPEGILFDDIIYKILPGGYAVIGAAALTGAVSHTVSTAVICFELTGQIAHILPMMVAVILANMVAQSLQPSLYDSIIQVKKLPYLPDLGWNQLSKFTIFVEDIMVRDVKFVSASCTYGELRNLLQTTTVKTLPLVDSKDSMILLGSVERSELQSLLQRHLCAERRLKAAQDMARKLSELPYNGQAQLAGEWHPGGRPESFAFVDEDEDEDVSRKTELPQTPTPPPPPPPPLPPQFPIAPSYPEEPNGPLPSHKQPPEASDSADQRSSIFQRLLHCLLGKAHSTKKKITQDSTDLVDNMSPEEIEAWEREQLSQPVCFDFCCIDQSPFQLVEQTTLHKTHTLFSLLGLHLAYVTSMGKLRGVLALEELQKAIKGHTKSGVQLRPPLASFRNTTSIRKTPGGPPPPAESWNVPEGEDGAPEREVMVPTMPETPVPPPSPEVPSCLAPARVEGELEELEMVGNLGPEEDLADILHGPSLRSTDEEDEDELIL
* marks the source's active call; other numbers are inactive results; i = inactive; . = no result shown.

SMILES	ANO1 block	MPTP block	CRFBP-R2 agonist	GRIN3A LBD mod	CRFR2-BP antag	TMEM16A act	TMEM16A reconf	TMEM16A Ca cntr	Parental YFP cnt	ClC-1 rat inh
COc1ccc(Cl)cc1Nc1cc(C)nc2ncnn12	.	0.1	-1.8	.	-4.3	.	.	.	.	.
O=c1c2c([nH]c3ccccc13)CCCCCC2	25*	-0.3	0.4	-2.7	-0.5	i	i	i	-1.13	-13.5
CCCC(=O)Nc1c2c(nn1-c1ccc(C)cc1)CS(=O)(=O)C2	100*	0.4	-1.4	2.3	48.7	i	i	i	-1.01	-10.0
CCS(=O)(=O)c1ncc(Cl)c(C(=O)Nc2ccccc2OC)n1	i	0.0	-0.2	0.8	20.2	i	.	.	.	.
Cc1cc(C(=O)NNC(=O)/C=C/c2ccco2)c(C)o1	.	-0.4	1.0	1.5	10.5	i	.	.	.	.
CCc1ccccc1N(CC)C(=O)CCc1nc(-c2ccc(C)cc2)no1	100*	0.0	0.2	0.4	11.5	i	30.5%*	i	-0.878	-11.5
Cc1cc(C)c2c(=N)c3ccccc3n(CCCCCCCCn3c4ccccc4c(=N)c4c(C)cc(C)nc43)c2n1	.	9.4	0.8	-5.8	-14.3	i	.	.	.	.
COc1cc(OC)cc(C(=O)NCC(=O)NC(C)c2ccccc2)c1 (configuration not stated)	i	0.3	1.1	2.4	-10.0	i	.	.	.	.
c1csc(-c2noc(COc3ccc4c(c3)CCCC4)n2)c1	i	-0.1	6.9	1.8	-7.0	i	i	i	-1.16	-13.0
CC(C)(C)NC(=O)C(c1ccc(O)cc1)N(C(=O)CCC(=O)Nc1ccccn1)c1ccc(F)cc1 (configuration not stated)	i	-1.8	0.6	-1.2	-11.4	i	.	.	.	.
Cc1cc(NC(=O)c2cc(C(C)C)on2)no1	25*	-0.4	1.6	-1.1	-27.6	i	i	i	-0.96	-7.0
COc1cc2nc(N(CCCN(C)C)C(=O)c3ccc(S(=O)(=O)N4CCc5ccccc5C4)cc3)sc2cc1OC	i	29.8	16.1	1.4	-8.5	i	.	.	.	.
COc1ccc([C@H]2C[C@@H](n3cc(-c4ccc(F)cc4)nn3)[C@H](O)CN2C(=O)c2cccs2)cc1	.	-0.5	-0.4	.	-3.3	.	.	.	.	.
Cc1c(Cl)cc(C(C)C)c(O)c1CN1CCOCC1	.	0.8	-1.7	0.5	-31.0	i	.	.	.	.
CCOc1ncccc1C(=O)OCC(=O)Nc1ccc(C)c(S(=O)(=O)N2CCOCC2)c1	i	1.1	0.5	0.1	4.2	i	.	.	.	.
Cc1cc(C)c(C(=O)OCc2csc(CC(=O)Nc3ccccc3C)n2)c(C)c1	25*	-0.4	-0.7	-3.5	6.0	i	i	i	-1.05	-13.0
CC(C)Cn1c(N)c(C(=O)COC(=O)c2cc(C3CC3)nc3ccccc23)c(=O)n(C)c1=O	25*	.	1.8	-1.4	-13.3	.	i	i	-1.14	-11.0
CC1CCCN(S(=O)(=O)c2ccc(C(=O)Nc3nnc(-c4ccccc4Cl)o3)cc2)C1 (configuration not stated)	100*	-26.3	48.4	0.9	-28.6	i	22.5%*	i	-0.852	-8.5
O=[N+]([O-])c1ccccc1-c1ccc(/C=N/n2cnnc2)o1	i	-2.2	1.8	-0.5	-4.2	i	.	.	.	.
O=[N+]([O-])c1cccc(S(=O)(=O)Nc2ccc(Cc3ccncc3)cc2)c1	i	5.5	4.3	-0.8	31.5	i	.	.	.	.
Cn1cc(CNC(=O)c2cc(COc3ccc4c(c3)CCCC4)on2)cn1	25*	1.3	-1.3	0.4	1.4	i	i	i	-1.1	-8.0
CN(Cc1ccccc1)C(=O)COc1cc(=O)n(C)c2ccccc12	i	-0.9	0.0	-1.1	-5.9	i	i	i	-0.846	-4.5
COc1ccc(C(=O)C2CCN(S(=O)(=O)c3ccc4c(c3)OCCO4)CC2)cc1	100*	1.8	-0.2	-0.2	20.1	i	22.5%*	i	-0.678	-6.0
Cc1ccc(NC(=O)C(=O)NCc2ccc(/C=C(/C#N)C(=O)NCc3cccnc3)o2)cc1	i	1.3	-1.5	-3.5	18.4	i	.	.	.	.
COc1ccc(Nc2cc(C)nc3ncnn23)c(OC)c1	i	-2.8	-1.8	-0.3	13.8	i	.	.	.	.
SMILES	ANO1 block	MPTP block	CRFBP-R2 agonist	GRIN3A LBD mod	CRFR2-BP antag	TMEM16A act	TMEM16A reconf	TMEM16A Ca cntr	Parental YFP cnt	ClC-1 rat inh
CC1CCN(C(=O)C(NS(=O)(=O)c2cccc3nsnc23)c2ccccc2)CC1 (configuration not stated)	i	1.8	0.7	-0.8	-32.4	i	i	i	-1.35	-17.5
O=C(O)C1Oc2ccccc2C1c1ccccc1 (configuration not stated)	.	0.4	-1.8	-4.4	1.9	i	.	.	.	.
Cc1ccc(S(=O)(=O)N(Cc2ccc(F)cc2)Cc2ccco2)cc1	100*	-1.8	3.3	12.2*	4.9	i	i	i	-1.1	-10.0
O=C(CCC(=O)OCC(=O)c1ccc(F)cc1)NC1CCCCC1	25*	-1.1	0.0	-1.2	-4.4	i	i	i	-1.08	-13.5
Cn1cc(CNCc2cnc3ccccn23)c(-c2ccc(Oc3ccccc3)cc2)n1	i	30.7	0.3	3.0	-5.1	i	.	.	.	.
O=S(=O)(c1ccc2ccccc2c1)N1CCC(c2nc(-c3ccncc3)no2)CC1	100*	8.5	6.9	-24.7	-17.6	i	17.0%*	i	-0.929	-5.5
OC1CCC(NC(=S)Nc2ccc(SC(F)F)cc2)CC1 (configuration not stated)	i	-1.7	0.6	-9.4	8.0	i	.	.	.	.
CCN(C(=O)Cn1nc(C)n2c(cc3cc(C)ccc32)c1=O)c1ccccc1	i	-2.5	-0.4	-1.9	-12.4	i	.	.	.	.
COc1cc(NC(=O)Cn2cnc3c(OCc4ccccc4)ncnc32)cc(OC)c1OC	.	1.5	0.8	3.9	-18.9	i	.	.	.	.

Assay outcomes as filed in PubChem BioAssay.
